# Laboratory results taken from PubChem BioAssay (NCATS).
# Several values for one entry are separate records, joined by “and”; a condition that tells them apart may be missing. Identical values can stand only once. Inconclusive results are not listed. Entries that show only a call come without a potency. Unmarked numbers belong to inactive results. Activity calls are given as the source filed them. Calls come from the whole dose curve; as a rule, active = well fitted curve in the direction sought with a large enough effect; inconclusive = small, poorly fitted or top-dose-only effect, or another doubt; inactive = no such curve, though single readings can be large; an effect the other way counts as inactive or inconclusive.
# Columns and labels:
# [1] = system: Zika virus NS2B-NS3 protease (unlinked); test: Optimization of GU AMC qHTS for Zika virus inhibitors: Unlinked NS2B-NS3 protease assay (AID 1347151); note: nearly all actives have a fitted effect of over 80% in size; note: potency is the fitted concentration of half-maximal effect; for activity change, negative = inhibition: series mostly up to about 52 µM
# Procedure, shortened: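 Fluorescence gain (340/450 nm) over 15 min at room temperature, ~20% conversion, gave percent inhibition fitted to a 4-parameter Hill equation; enzyme was unlinked NS2B-NS3 (25 nM final), pH 8.0 Tris buffer.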
# [2] = system: Zika virus NS2B-NS3 protease; test: Primary screen GU AMC qHTS for Zika virus inhibitors (AID 1347154); note: nearly all actives have a fitted effect of over 70% in size; note: potency is the fitted concentration of half-maximal effect
# Procedure, shortened: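 Unlinked Zika NS2B hydrophilic domain–NS3 protease complex at 25 nM in 10 mM Tris-HCl pH 8.0, 0.01% Tween 20, with an AMC peptide substrate. Fluorescence change (340/450 nm) over 15 min at room temperature, normalized to controls, fitted to 4-parameter Hill.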
# [3] = qHTS of pediatric cancer cell lines to identify multiple opportunities for drug repurposing: Confirmatory screen for OHS-50 cells (AID 1347128);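 note: compound exposure lasted 48 h at 37 degrees C; nearly all actives have a fitted effect of over 55% in size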
# Procedure, shortened: (§1)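 Viability after 48 h compound treatment at 37C, 500-1,000 cells/well, read as ATP luminescence with CellTiter-Glo. Primary screens used 11-point (MIPE, 0.78 nM-46 µM) or 8-point (NPC, 0.59 nM-46 µM) final concentrations; follow-up screens used 11-point dilutions.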
# [4] = qHTS of pediatric cancer cell lines to identify multiple opportunities for drug repurposing: Confirmatory screen for SK-N-SH cells (AID 1347129);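 note: cells exposed to compound for 48 h before viability read; nearly all actives have a fitted effect of over 60% in size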
# Procedure, shortened: as §1
# [5] = system: Zika virus NS2B-NS3 protease (linked construct); test: Primary screen NINDS Rhodamine qHTS for Zika virus inhibitors (AID 1347160); note: nearly all actives have a fitted effect of over 55% in size; note: potency is the fitted concentration of half-maximal effect
# Procedure, shortened: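 Single-chain NS2B-NS3 protease, 25 nM, pH 8.0; compounds preincubated 15 min. Activity: Rhodamine110 release from 1.5 microM substrate over 15 min, room temperature, data fitted to 4-parameter Hill.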
# Furin (Homo sapiens) = Furin (Homo sapiens) (UniProt P09958); test: Furin counterscreen qHTS for Zika virus inhibitors (AID 1347149); note: nearly all actives have a fitted effect of over 70% in size; note: potency is the fitted concentration of half-maximal effect;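 for activity change, negative = inhibition: purified recombinant full-length human furin enzyme at 5 nM; fluorescence gain from furin cutting a BOC-RVRR-AMC peptide substrate over 15 min; top concentration of the series differs between compounds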
# Procedure, shortened: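 Counterscreen measures cleavage of 2 microM BOC-RVRR-AMC, below its ~15 microM Km, by 5 nM full-length human furin at pH 7.0 after a 15-min compound preincubation. Inhibition derives from the 15-min fluorescence increase at 37C.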
# [6] = system: Zika virus NS2B-NS3 protease (linked construct); test: Confirmatory screen NINDS AMC qHTS for Zika virus inhibitors (AID 1347152); note: nearly all actives have a fitted effect of over 70% in size; note: potency is the fitted concentration of half-maximal effect; for activity change, negative = inhibition: top concentration of the series differs between compounds
# Procedure, shortened: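 IC50s from 4-parameter Hill fits of percent inhibition, based on AMC fluorescence gain (340/450 nm) over 15 min with 10 microM Bz-Nle-KRR-AMC. Enzyme: 1 nM linked NS2B-NS3 in Tris-HCl pH 8.0; 15-min compound preincubation.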
# [7] = Confirmatory screen GU Rhodamine qHTS for Zika virus inhibitors qHTS (AID 1347157); conditions: purified enzyme assay, Rhodamine110 substrate fluorescence, 15 min; note: potency is the fitted concentration of half-maximal effect; nearly all actives have a fitted effect of over 70% in size
# Procedure, shortened: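 Noncovalent NS2B hydrophilic domain/NS3 protease complex (25 nM final) in 10 mM Tris-HCl pH 8.0, 0.01% Tween 20, preincubated 15 min with compounds (up to 114 microM), then 1.5 microM Rhodamine110 substrate. Fluorescence change over 15 min fitted to 4-parameter Hill.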
# [8] = biological target: N-terminal Xaa-Pro-Lys N-methyltransferase 1 (Homo sapiens) (UniProt Q9BV86); test: qHTS Assay for Inhibitors of N-terminal methyltransferase 1 (NTMT1): LOPAC validation of the NTMT1 SAHH-coupled ThioGlo3 Assay (AID 1347143)
# Procedure, shortened: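 Steps: dispense 125nM NTMT1; pin-transfer test compounds at several concentrations, with 1uM RCC1-6 peptide as control; incubate 1 min; start with reagent holding 100uM SAM, 10uM SAHH, 15uM ThioGlo3; read at 0 and 30 min.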
# [9] = system: Zika virus NS2B-NS3 protease (unlinked complex); test: Confirmatory screen GU AMC qHTS for Zika virus inhibitors (AID 1347153); note: nearly all actives have a fitted effect of over 70% in size
# Procedure, shortened: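 Unlinked enzyme 25 nM, Tris pH 8.0/0.01% Tween 20; cpd 15 min RT, dark; + AMC substrate 10 µM (Km 18.3 µM); 340/450 nm read at t0 and 15 min; % inhibition → 4-param fit.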
# Chain of Furin (Homo sapiens) (P09958 whole entry, looked up): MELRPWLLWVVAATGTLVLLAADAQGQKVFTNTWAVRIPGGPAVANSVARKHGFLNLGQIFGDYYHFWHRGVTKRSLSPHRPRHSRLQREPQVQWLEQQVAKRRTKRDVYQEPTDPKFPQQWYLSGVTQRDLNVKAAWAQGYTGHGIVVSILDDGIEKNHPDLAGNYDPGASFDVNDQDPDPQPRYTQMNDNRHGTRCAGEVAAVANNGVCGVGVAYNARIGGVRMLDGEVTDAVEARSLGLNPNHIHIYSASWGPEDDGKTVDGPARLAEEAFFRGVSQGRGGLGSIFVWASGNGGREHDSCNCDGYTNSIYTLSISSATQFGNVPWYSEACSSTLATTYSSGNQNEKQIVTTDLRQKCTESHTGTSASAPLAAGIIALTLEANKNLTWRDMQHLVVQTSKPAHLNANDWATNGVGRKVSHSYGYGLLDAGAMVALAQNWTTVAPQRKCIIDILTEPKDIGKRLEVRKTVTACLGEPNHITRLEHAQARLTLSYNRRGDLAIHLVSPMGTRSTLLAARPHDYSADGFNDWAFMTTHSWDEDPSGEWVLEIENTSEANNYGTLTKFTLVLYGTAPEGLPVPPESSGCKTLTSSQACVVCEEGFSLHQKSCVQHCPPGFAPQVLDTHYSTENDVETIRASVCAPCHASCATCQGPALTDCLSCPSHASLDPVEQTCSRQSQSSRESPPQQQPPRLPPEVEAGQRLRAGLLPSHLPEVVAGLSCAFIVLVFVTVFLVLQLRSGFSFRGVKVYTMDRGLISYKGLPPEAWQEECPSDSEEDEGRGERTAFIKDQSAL
# Chain of N-terminal Xaa-Pro-Lys N-methyltransferase 1 (Homo sapiens) (Q9BV86 whole entry, looked up): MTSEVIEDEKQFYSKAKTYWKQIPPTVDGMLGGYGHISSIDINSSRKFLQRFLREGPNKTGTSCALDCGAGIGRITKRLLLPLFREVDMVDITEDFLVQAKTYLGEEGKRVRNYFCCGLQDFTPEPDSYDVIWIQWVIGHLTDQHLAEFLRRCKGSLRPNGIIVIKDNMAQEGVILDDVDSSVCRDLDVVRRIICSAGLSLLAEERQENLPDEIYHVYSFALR
compound,measurement,setting,value
CN1CCN(C2Cc3ccccc3Sc3ccc(Cl)cc32)CC1 (stereo not drawn),Potency,[1],inactive
same,Potency,[2],inactive
C[C@@H]1C[C@H]2[C@@H]3C[C@H](F)C4=CC(=O)C=C[C@]4(C)[C@@]3(F)[C@@H](O)C[C@]2(C)[C@@]1(O)C(=O)CO,outcome,[3],inactive
same,outcome,[4],inactive
same,Potency,[2],inactive
same,Potency,[5],inactive
CC(=O)c1ccc2c(c1)N(CCCN(C)C)c1ccccc1S2,Potency,[1],inactive
same,Potency,[2],inactive
CNCCC(Oc1ccc(C(F)(F)F)cc1)c1ccccc1 (stereo not drawn),Potency,[1],inactive
same,Potency,[2],inactive
O=C1N=C(O)CN1/N=C/c1ccc(-c2ccc([N+](=O)[O-])cc2)o1,outcome,[3],inactive
same,outcome,[4],inactive
same,Potency,[1],inactive
CC(C)(C)c1onc(OCP(=O)(O)O)c1CC(N)C(=O)O (stereo not drawn),Potency,[1],inactive
Cc1cc(C(C#N)c2ccc(Cl)cc2)c(Cl)cc1NC(=O)c1cc(I)cc(I)c1O (stereo not drawn),Potency,Furin (Homo sapiens),7.64 µM (active) and 13.9 µM (active)
same,Potency,[6],11.1 µM (active)
same,Potency,[2],3.98 µM (active)
same,Potency,[7],1.75 µM (active) and 1.56 µM (active)
same,Potency,[5],3.16 µM (active)
C[C@](N)(Cc1ccc(O)cc1)C(=O)O,"activity change, negative = cytotoxic",[4],11.7% [at 5.03 µM]
same,Potency,[1],inactive
same,"activity change, negative = inhibition",[2],-1.38% [at 4.99 µM]
CSc1ccc2c(c1)N(CCC1CCCCN1C)c1ccccc1S2 (stereo not drawn),Potency,[8],44.7 µM (active)
same,Potency,[1],inactive
same,Potency,[2],inactive
CCN(CC)CCNC(=O)c1c(C)[nH]c(/C=C2\C(=O)Nc3ccc(F)cc32)c1C,Potency,[1],inactive
C[C@]12CC[C@@H]3c4ccc(O)cc4CC[C@H]3[C@@H]1CCC2=O,Potency,[1],inactive
same,Potency,[2],inactive
CN(C)CC[C@@H](c1ccc(Cl)cc1)c1ccccn1,Potency,[1],inactive
CCN(CC)CCNC(=O)c1cc(Cl)c(N)cc1OC,outcome,[3],inactive
same,outcome,[4],inactive
same,Potency,[1],inactive
same,Potency,[2],inactive
same,Potency,[5],inactive
N=c1c[n+](N2CCOCC2)[n-]o1,Potency,[1],inactive
CCCn1cnc2c1c(=O)n(CCCCC(C)=O)c(=O)n2C,Potency,[1],inactive
CC1=C(CC(=O)O)c2cc(F)ccc2/C1=C\c1ccc(S(C)=O)cc1 (stereo not drawn),Potency,[1],inactive
same,Potency,[2],inactive
Nc1cc(=O)[nH]c(N)n1,Potency,[1],inactive
same,Potency,[2],inactive
NC1[C@H]2CN(c3nc4c(cc3F)c(=O)c(C(=O)O)cn4-c3ccc(F)cc3F)C[C@@H]12 (stereo partly drawn),Potency,Furin (Homo sapiens),24.1 µM (active)
same,Potency,[1],23.8 µM (active)
same,Potency,[6],inactive
same,outcome,[9],inactive
same,Potency,[2],inactive
CC(=O)OCC(=O)[C@@]1(O)CC[C@H]2[C@@H]3CCC4=CC(=O)CC[C@]4(C)[C@H]3C(=O)C[C@@]21C,Potency,[1],inactive
same,Potency,[2],inactive
CC(C)NC[C@H](O)c1ccc(O)c(O)c1,Potency,[1],inactive
CN(C)CCCN1c2ccccc2Sc2ccc(Cl)cc21,Potency,[1],inactive
OCc1cc(C(O)CNCCCCCCOCCCCc2ccccc2)ccc1O (stereo not drawn),Potency,[1],26.7 µM (active)
N[C@H](C(=O)O)c1ccc(O)cc1,Potency,Furin (Homo sapiens),inactive
same,Potency,[1],inactive
same,Potency,[2],inactive
C[C@H](NC(CCc1ccccc1)C(=O)O)C(=O)N1CCC[C@H]1C(=O)O (stereo partly drawn),Potency,[1],inactive
CNCCCC1c2ccccc2C=Cc2ccccc21,Potency,[8],56.2 µM (active)
same,Potency,[1],26.7 µM (active)
O=C1NC(=O)[C@@]2(CCOc3ccc(F)cc32)N1,Potency,[1],inactive
same,Potency,[2],inactive
CCCCN(CCCC)CC(O)c1cc(Cl)cc2c1-c1ccc(Cl)cc1/C2=C/c1ccc(Cl)cc1 (stereo not drawn),Potency,[1],inactive
CNCC(O)c1ccc(O)c(O)c1 (stereo not drawn),Potency,[1],inactive
same,Potency,[2],inactive
CC(CN1c2ccccc2Sc2ccccc21)N(C)C (stereo not drawn),Potency,[1],inactive
same,Potency,[2],inactive
CN(C)CCCN1c2ccccc2CCc2ccccc21,Potency,[1],inactive
same,Potency,[2],inactive
O=C(O)CN1C(=O)c2cccc3cccc(c23)C1=O,outcome,[4],inactive
same,Potency,[2],inactive
CSc1ccc2c(c1)C(N1CCN(C)CC1)Cc1ccccc1S2 (stereo not drawn),Potency,[1],inactive
same,Potency,[2],inactive
CCN(CC)CCOC(=O)C1(C2CCCCC2)CCCCC1,Potency,[1],inactive
O=c1cc[nH]c(=S)[nH]1,outcome,[4],inactive
CN(C)CCOC(C)(c1ccccc1)c1ccccn1 (stereo not drawn),Potency,[1],inactive
same,Potency,[2],inactive
CN(C)CCC=C1c2ccccc2CCc2ccccc21,Potency,[1],inactive
same,Potency,[2],inactive
CN(C)CCCO[C@@H]1[C@H]2OC(C)(C)O[C@H]2O[C@@H]1C(O)CO (stereo partly drawn),Potency,[2],inactive
COC(=O)C1=C(C)NC(C)=C(C(=O)OC)C1c1ccccc1[N+](=O)[O-],Potency,[1],inactive
same,Potency,[2],inactive
C[C@]12C[C@H](O)[C@H]3[C@@H](CCC4=CC(=O)CC[C@@]43C)[C@@H]1CC[C@@H]2C(=O)CO,Potency,[1],inactive
same,Potency,[2],inactive
CC(C)c1c(C(=O)Nc2ccccc2)c(-c2ccccc2)c(-c2ccc(F)cc2)n1CC[C@@H](O)C[C@@H](O)CC(=O)O,Potency,[1],inactive
same,Potency,[2],inactive
same,Potency,[5],inactive
